According to the supplement of paper PMC10681739:
In all, about 4,100 sequences were measured (“arbitrary fluorescence units”: median about 780, highest 2% from about 22,000 on). For the sample, the highest values were picked, then their nearest neighbours and some sequences at random.

These sequences were tested against T1, ETS1 (UniProt P14921) (assay: ETS1 binding intensity (PBM fluorescence), ETS1 alone (arbitrary fluorescence units); higher = stronger binding). Conditions: ETS1 concentration 1 nM; RUNX1 concentration 0 nM.
T1 sequence: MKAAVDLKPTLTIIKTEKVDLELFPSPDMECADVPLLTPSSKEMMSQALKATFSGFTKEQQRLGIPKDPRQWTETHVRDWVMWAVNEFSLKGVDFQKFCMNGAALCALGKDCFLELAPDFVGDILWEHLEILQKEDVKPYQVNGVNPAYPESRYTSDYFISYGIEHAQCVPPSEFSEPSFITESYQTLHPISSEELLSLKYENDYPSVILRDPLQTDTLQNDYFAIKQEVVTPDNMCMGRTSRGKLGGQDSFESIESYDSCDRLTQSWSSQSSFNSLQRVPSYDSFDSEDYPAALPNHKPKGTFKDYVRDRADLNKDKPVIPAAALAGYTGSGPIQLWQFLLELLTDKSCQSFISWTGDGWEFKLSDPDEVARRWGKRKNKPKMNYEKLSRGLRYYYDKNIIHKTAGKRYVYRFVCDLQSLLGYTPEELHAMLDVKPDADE
How it was run: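 Full-length recombinant human ETS1 (1 nM, no RUNX1) was incubated, per standard PBM protocols, on double-stranded Agilent 4 × 180k arrays of 36-bp genomic probes whose RUNX1 partner site was mutated. Bound ETS1 was detected with anti-ETS1 antibody (Cell Signaling Technology 14069) and Alexa488-conjugated secondary antibody, then scanned on a GenePix 4400A. Binding level is spot fluorescence intensity, summarised over replicate spots (four printed per sequence) and not normalised.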
With CTGCCTTTCCTGCTAGGGTACAAATCACAGCCTTAG the ETS1 binding intensity was 1670. Sequence GCTGCTTCCGGCCGCTGGTCGCAGGGCTGAGGGACT has an ETS1 binding intensity of 26400. With GGTCCAGGAAGACGTCAAGGGCTTGGATTTGTAAAC the ETS1 binding intensity was 437. Sequence TTTCTGATTGTAGTTTCAAATTATTTCCTGTGTTGG has an ETS1 binding intensity of 1770. AGGGGCAGAGCACAGCACCACCGGAAGTAGGGCTCA was tested, and the ETS1 binding intensity was 9450. CCCAGAGCTTCCGATTGGCTCTTCTGAGGTGGCGGG was tested, and the ETS1 binding intensity was 1750. With CTAGCCACCTCGGCCCCACCCTCTTCCGGCCTCAGC the ETS1 binding intensity was 1820. TCTTGTTTCTTCCGTTACCGGAGCGCGGCCACGTGA showed an ETS1 binding intensity of 2590. Work on TGGATAGTGGGACACCTCAACAGGATGTTAGTGAGG yielded an ETS1 binding intensity of 858. In the case of ATGAGCTATTTCCTGCCTTGTTGTCAGAGCCAGACT, the ETS1 binding intensity is reported as 23500. GTGCAACTGCTGTAAAAATAGGAAGTGGGGGAGGAG gave an ETS1 binding intensity of 861. Sequence AAATGAGCGGAGGTTGAGCCCTACTTCCGGTGGTGC has an ETS1 binding intensity of 14100. Sequence CGTTTCCTGTGGCTGCAGCTCTCCCCACGCACACAC has an ETS1 binding intensity of 23800. AGCCGCCACTTCCTGTCTCTGAGGGTGCATGCTCTT showed an ETS1 binding intensity of 36000. In the case of TGGAAGAGCCCCACGACATGTGCTTCCTGCGTGCTG, the ETS1 binding intensity is reported as 596. For CCCCGTTACGCCCATCCGGCTCCCGAATAGGGCGTC, the ETS1 binding intensity was 2610. AGACGGGACCGGAAGCCGGGCCGTAGGCGGCCGGGC was tested, and the ETS1 binding intensity was 12100. CCAACAGCAGCGCTACTCCCGGCCGCTTCCGCCTGG gave an ETS1 binding intensity of 748. In the case of CACCCAAGGATATGCTTTTTTTTGGCAAGTCACATC, the ETS1 binding intensity is reported as 604. For TTGCGCCGGACGCCACTTTCGGTCCCCGTGGACACG, the ETS1 binding intensity was 602. Work on CCCACCTCGGCCCACGCCGAGCGTGGCGGAACAGCT yielded an ETS1 binding intensity of 385. Work on TGCTTCCCGTCCGTGTCGCGGCCCTGGGGTTGGCGG yielded an ETS1 binding intensity of 8550. AACACTATTTCCTTTCTTGCTGCTCACATTTTAACA showed an ETS1 binding intensity of 4990. Work on CTAAAGGCAGGGACTACAAACACTTCCTGTTTGTGT yielded an ETS1 binding intensity of 7710. AACAGTACTTCCGGGGCAAGTGAGCGCCTACAAGGC was tested, and the ETS1 binding intensity was 30400. TATATGCACAGGAAGTCCCTTACAACCTACTCTGTT gave an ETS1 binding intensity of 3590. For TAGGGGCTGAGGGTCCGGGCGGAAGTGGGGCAGGCG, the ETS1 binding intensity was 2500. Sequence TGTCATCCCGGAAACTGATAACAAGACCTCGAGTCA has an ETS1 binding intensity of 4740. GGCACTTCCGGTCCTGACCTGAAGCGCTCACCGTCA gave an ETS1 binding intensity of 55000. GGAGCGCGCTGGGGACGTTTAAAGGAAATTTACAAT showed an ETS1 binding intensity of 363. Sequence TCTAAATCACTTCCTGTTACAGAAACTACAGGCCTG has an ETS1 binding intensity of 26900. CGGAGAGCTCGCGGCAATTCCGTTTCCCCGCCCTTT gave an ETS1 binding intensity of 404. In the case of TTTCACTTCCGGCATGTTTTTCACCTACAGGGATAT, the ETS1 binding intensity is reported as 35500. Sequence GTCACTGTCGTATTTACTTTAGCTTCCTGTTCATCC has an ETS1 binding intensity of 1880. In the case of CTGCCCATCGCTGTTAACTTTTCCGCCTCCTTAAAG, the ETS1 binding intensity is reported as 492. CCAGAGGGCGGAAGTGGGAGCTGCGACGGCGCTCCC showed an ETS1 binding intensity of 7030. With CTAGCTGTGGACAGGAAACGAGTGGATTTTGTGATC the ETS1 binding intensity was 3740. CTTGGGGTCCCCTCGGGTGGTGGCAGGATGTAGGTA gave an ETS1 binding intensity of 480. Sequence CGTGTCCACGGGGACCGAAAGTGGCGTCCGGCGCAA has an ETS1 binding intensity of 354. In the case of GCGCCCCGCTTCCGGGGCCGCCCTAAACGGCGGCCG, the ETS1 binding intensity is reported as 10100. CAGATTTCCGGCTTCTGAGGAGCTGCCCTACCCCAG showed an ETS1 binding intensity of 38200. In the case of CGCCTCATTTCCTGTGCAACTGCTGTAAAAATAGGA, the ETS1 binding intensity is reported as 22400. AGCTTTTCTGAGAGCGCGGGCAGGATGTGACCTCCC was tested, and the ETS1 binding intensity was 675.
